Sampled rows, rich in hits. Any-hit rate of the full collection: about 2%.
TRb-SRC2 inh: TRbeta-SRC2 interaction inhibition. P10828. TRbeta-SRC2 peptide binding, fluorescence polarization; receptor liganded with 1 µM T3. Potency, µM (highest dose often 106 µM), hits mostly inhibitors. actives 0.065% (n = 280,000); also: nearly all actives have a fitted effect of over 50% in size
Target sequence (P10828 whole entry, looked up): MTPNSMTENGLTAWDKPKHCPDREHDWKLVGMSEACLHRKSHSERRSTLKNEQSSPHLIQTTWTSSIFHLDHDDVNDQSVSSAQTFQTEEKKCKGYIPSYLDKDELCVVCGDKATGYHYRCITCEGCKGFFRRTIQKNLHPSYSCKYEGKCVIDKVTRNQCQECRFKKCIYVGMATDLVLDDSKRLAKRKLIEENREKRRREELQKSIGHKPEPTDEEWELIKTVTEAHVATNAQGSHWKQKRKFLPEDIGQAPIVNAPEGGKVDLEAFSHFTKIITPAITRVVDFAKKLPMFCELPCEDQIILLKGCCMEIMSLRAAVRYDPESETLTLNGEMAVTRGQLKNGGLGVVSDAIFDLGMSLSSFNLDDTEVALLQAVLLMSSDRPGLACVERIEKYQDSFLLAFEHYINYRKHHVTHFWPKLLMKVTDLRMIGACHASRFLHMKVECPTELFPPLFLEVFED
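Polarization signal, normalized between peptide-alone and full complex controls, measured compound effects on T3-liganded human TRb LBD (0.6 uM) binding 20 nM Texas Red SRC2 peptide after 5 hr.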
HTT cytoprotect: cytoprotection in Huntington HTT-Q103 PC12 cell model | Potency, µM (titrated, usually from 56.4 µM), usual class: activators | AID 1471 | PC12 HTT-Q103 induced, cytoprotection, ATP luminescence, 40 h | actives 0.14% (n = 230,000); also: nearly all actives have a fitted effect of over 45% in size
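Compounds added alongside 100 nM tebufenozide, which induces toxic Q103 huntingtin exon 1-GFP in stable PC12 cells; surviving cells quantified by luminescent ATP measurement. Medium: phenol red-free DMEM, 5% equine and 5% calf serum.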
KDM4E inh: blocks human JMJD2E demethylase activity | actives 1.6% (n = 230,000) | Potency, µM (titrated, usually from 57.1 µM), most hits filed as inhibitors | JMJD2E catalytic domain, FDH-coupled NADH fluorescence (FDH is formaldehyde dehydrogenase) | B2RXH2; active = well fitted inhibition curve with a large enough effect, not every such curve was filed as active; inconclusive = small, poorly fitted or top-dose-only effect, or another doubt; inactive = no such curve, though single readings can be large or run the other way; also: nearly all actives have a fitted effect of over 50% in size
FBPA coupling cs: inhibits coupling enzyme system, counter-screen for aldolase hits. activity change, negative = inhibition, % at 58.2 µM, hits read low. actives 0.67% (n = 290,000). AID 2472. coupling enzyme system counterscreen, AmpLite Red fluorescence; in the data active = activity change below about -30%
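First, compound is pin-transferred into glyceraldehyde-3-phosphate coupling-enzyme reagent at 57.5 uM final and held 10 min at RT. Next, substrate, coupling system and AmpLite Red are added. After 20 min RT, fluorescence (525/598 nm) is read.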
HttQ103 aggreg: mutant huntingtin aggregation inhibition; PC12 HttQ103-GFP aggregates, Acumen cytometry, 40 h; actives 1.1% (n = 220,000); Potency, µM (series often up to 46.1 µM), most hits filed as inhibitors; also: nearly all actives have a fitted effect of over 60% in size
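PC12/HTTQ103-GFP, ecdysone-inducible; teb 100 nM; cpd qHTS titration; GFP aggregates read on laser cytometer, Ex 488/Em 500-530 nm.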
TexasRed fluor: Texas Red fluorescence interference in TRb-SRC2 counter-screen | TRb/SRC2 Texas Red total fluorescence interference | Potency, µM (highest dose often 106 µM) | actives 0.29% (n = 280,000); active = well fitted curve in either direction with a large enough effect; inconclusive = small, poorly fitted or top-dose-only effect
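Human TRβ ligand-binding domain (0.6 uM) and Texas Red SRC2 peptide (20 nM) in Tris buffer with 1 uM T3 and 5% DMSO were incubated with pinned compound for 5 hr at ambient temperature. Total fluorescence was computed as S + 2P (555/632 nm).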
Hits are given with their value; 0 = inactive; ? = inconclusive; - = no result shown; ! = a repeat was not active; [ ] = remark or other dose. Unless noted, calls follow the shape of the dose curve; as a rule, active = well fitted curve in the direction sought with a large enough effect; inconclusive = small, poorly fitted or top-dose-only effect, or another doubt; inactive = no such curve, though single readings can be large; an effect the other way counts as inactive or inconclusive.

SMILES	TRb-SRC2 inh	HTT cytoprotect	KDM4E inh	FBPA coupling cs	HttQ103 aggreg	TexasRed fluor
O=C(NCc1ccco1)c1ccccc1NS(=O)(=O)c1cccs1	0	0[0.074 µM]	0	0	0	0
Cc1cc(NC(=O)CC(C)C)c(=O)n(Cc2ccccc2F)c1	-	-	-	-35.6	-	-
C[C@H]1C[C@@H]2[C@H]3CCC4=CC(=O)C=C[C@@]4(C)[C@]3(Cl)[C@@H](Cl)C[C@]2(C)[C@]1(O)C(=O)COP(=O)(O)O	-	0[10 µM]	-	-	-	-
CCC(C(=O)Nc1ccccc1OC)n1c(C(=O)OC)cc2sc(Cl)cc21 (centres undefined)	0	-	-	-	-	20µM[quencher]
CC(C)(C)CN1CCNC(=O)C1CC(=O)N1CCC(C(=O)N2CCOCC2)CC1 (centres undefined)	0	0[10 µM]	?	0	0[9.22 µM]	0
C1CCC(C(C[C@@H]2CCCCN2)C2CCCCC2)CC1	0	0	0	0	-	0
O=C(CC(=O)N/N=C/c1ccccc1)NCc1ccccc1	0	-	0	-39.9	-	0
CC(NC(=O)Cn1c(=O)oc2cc(S(=O)(=O)NCc3ccccc3)ccc21)c1ccccc1 (centres undefined)	0	-	-	-	-	0
O=C(N/N=C/c1cc(Br)c(Br)o1)c1cccnc1	0	0[1.9 µM]	0	-55	0	0
Cc1ccccc1OCC(=O)Nc1ccc(S(=O)(=O)Nc2ncccn2)cc1	0	-	-	-	-	10000µM[quencher]
C=C(C)COc1ccc2c(C)c(CC(=O)OC)c(=O)oc2c1C	0	0[10 µM]	?	0	11µM	0
Cc1ccc(N(CC(=O)N/N=C/c2cccc(Br)c2)S(C)(=O)=O)cc1	0	0[10 µM]	0	-31.3	0	0
COc1ccccc1C(=O)Nc1ccc2nc(N3CCC(C)CC3)cc(C)c2c1	0	-	-	-	-	0
Cc1c(NC(=O)c2ccc(Cl)nc2)cccc1-c1nc2cccnc2s1	0	0[10 µM]	?	0	0[9.22 µM]	0
O=C(Cn1cc(S(=O)(=O)Cc2ccc(F)cc2)c2ccccc21)NCc1ccccc1Cl	0	-	-	-	-	0
O=C(CSc1ccccc1)N1CCN(C(=O)c2ccco2)CC1	0	0	0	0	0	0
O=C1C(=O)c2ccccc2C([O-])=C1[n+]1ccccc1	0	0[10 µM]	0	0	0[9.22 µM]	0
O=C(OCn1ncc(Br)c(Br)c1=O)c1ccc(F)cc1	0	0[10 µM]	0	0	4µM	0
CCOC(=O)N1CCc2c(sc3c2c(=O)n(-c2ccc(CC)cc2)c(=O)n3CC(=O)c2ccc(F)cc2)C1	0	-	-	-	-	0
N#CC1=C(N)Oc2n[nH]c(-c3cccs3)c2C1c1ccoc1 (centres undefined)	0	0	0	0	0	0
Cc1cc(C)c2c(=O)n(CC(=O)Nc3ccc(Cl)cc3)sc2n1	0	0[10 µM]	28.2µM	0	0[9.22 µM]	0
COc1ccccc1NC(=O)c1sc2ncn(Cc3cccc4ccccc34)c(=O)c2c1C	?	0[10 µM]	0	0	0	0.89µM[quencher]
O=C(CCn1cnc2ccccc21)N/N=C/c1ccccc1O	0	0[10 µM]	?	0	10µM	0
O=C(CSc1nnc2ncccn12)N1CCCCCC1	0	0	0	0	0.562µM	0
CC(=O)/C=C/C1C(C)=CCCC1(C)C (centres undefined)	0	-	-	-	-	0
SMILES	TRb-SRC2 inh	HTT cytoprotect	KDM4E inh	FBPA coupling cs	HttQ103 aggreg	TexasRed fluor
O=C(Cn1cncn1)N/N=C/c1cc([N+](=O)[O-])ccc1O	0	0[10 µM]	25µM	0	0[9.22 µM]	0
O=C(O)CSc1nnc2c3ccccc3c3ccccc3c2n1	-	0[10 µM]	-	-	-	-
COc1ccc(C(=O)/C=C(\C)Nc2ccc(NC(C)=O)cc2)cc1	0	0	0	0	0	0
O=C(c1ccco1)N1CCN(C(=O)C(Sc2ccccc2)c2ccccc2)CC1 (centres undefined)	0	0[0.074 µM]	0	0	10µM	0
Oc1ccc(C2Oc3cc(O)cc(O)c3CC2O)cc1 (centres undefined)	0	0	0	0	-	0
COc1ccc(-c2c[n+](CC(=O)OC3CC(C)CCC3C(C)C)c3n2CCC3)cc1 (centres undefined)	0	0[10 µM]	0	0	10µM	0
O=C1C(Cl)=C(NC2CCc3ccccc32)C(=O)c2ncccc21 (centres undefined)	?	0	5µM	0	-	0
CSc1ccc(CCNC(=O)c2ccc(CS(=O)(=O)c3ccc(Br)cc3)o2)cc1	0	-	-	-	-	0
Cc1c(Cl)c(C(=O)NNC(=S)Nc2ccccc2)nn1C	0	0	10µM	0	0	0
CSCC[C@H](NC(=O)[C@H](CC(C)C)NC(=O)[C@@H]1CCCN1C(=O)[C@H](Cc1ccccc1)NC(=O)[C@H](Cc1ccccc1)NC(=O)[C@@H]1CCC(=O)N1)C(N)=O	0	-	-	0	-	0
CC(=O)[C@@H]1[C@H]2[C@H](C(=O)[C@H]3OC[C@@H]2O3)[C@H]2C=Cc3ccccc3N21	0	0[1.9 µM]	12.6µM	0	-	35.5µM[fluorescent]
CCOC(=O)c1cccc(NC(=O)CCCn2nc(C)c3c(C)n(-c4ccccc4)nc3c2=O)c1	0	-	-	-	-	0
CCN1CCS/C1=C/C=C/C1=[N+](CC)CCS1	0	0[10 µM]	28µM	0	0.5µM	0
CC1(C)OC1COc1c2ccoc2cc2oc(=O)ccc12 (centres undefined)	0	0[10 µM]	31.6µM	0	0[9.22 µM]	?
Cc1ccc(C)c(/C=C/C(=O)c2ccccc(=O)c2O)c1	0	-	22µM	0	0	0
COc1cc2ccccc2cc1C(=O)Nc1ccc(Cc2ccncc2)cc1	0	0	?	0	10µM	0
O=C(CCC(=O)Nc1ccc(F)cc1)N/N=C/c1cc([N+](=O)[O-])ccc1O	0	0[10 µM]	7.08µM	0	?	0
COC/C=C/C1=CC2=CC(=O)C(C)(OC(=O)c3cnc4ccccc4n3)C(=O)C2=CN1CCCCO (centres undefined)	0[11.2 µM]	0[10 µM]	8.91µM!	-31.7!	0[9.22 µM]	?

High-throughput results (PubChem)
